Reference: PubChem BioAssay (EPA / NIEHS)
Where “and” joins values, the source holds several entries; their conditions need not be identical. Equal values may be shown once. The source holds several records for some structures; these can differ, active in one and inactive in another. Calls of active or inactive are those of the source. Rule for the calls: active = hit-call score of the fitted dose curve at least 0.9, where 1 is the maximum; inactive = score below 0.9.

These compounds were tested on TIMP metallopeptidase inhibitor 1 (TIMP1), TIMP1 (gene 7076) (assay: BSK_MyoF_TIMP1: BioMAP Diversity Plus: MyoF Assay for TIMP metallopeptidase inhibitor 1 (TIMP1) Biomarker Activity (AID 2284269)). Conditions: primary human lung fibroblasts.
In short: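 Primary human lung fibroblasts, MyoF multiplex system; chemical exposure 24 h; TIMP-1 by ELISA; positive fitting direction vs DMSO control.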

With `CC(C)(C)C(=O)CC(=O)C(F)(F)C(F)(F)C(F)(F)F` as the compound, how does the outcome read?
The outcome was “inactive”.

`O=C(O)C(F)(F)C(F)(F)OC(F)(F)F` was tested. Which outcome did it give?
The outcome was “inactive”.

Which outcome does the source give for `OCC(F)(F)C(F)(F)C(F)(F)C(F)(F)C(F)(F)C(F)(F)F` here?
Its outcome is “inactive”.

With `FC(F)(F)C(F)(F)C(F)(F)C(F)(F)C(F)(F)C(F)(F)C(F)(F)Br` as the compound, how does the outcome read?
Its outcome is “inactive”.

How did the outcome turn out when `C=C(C)C(=O)OCC(F)(F)C(F)(F)C(F)(F)F` was run?
Its outcome is “inactive”.

How did the outcome turn out when `OCC(F)(F)C(F)(F)C(F)(F)C(F)(F)C(F)(F)C(F)F` was run?
The outcome was “inactive”.

Which outcome does the source give for `C=CC(F)(F)C(F)(F)C(F)(F)C(F)(F)C(F)(F)C(F)(F)C(F)(F)C(F)(F)F` here?
The outcome was “inactive”.

Which outcome does the source give for `Cc1ccc(S(=O)(=O)OCC(F)(F)C(F)(F)C(F)(F)C(F)(F)C(F)(F)C(F)F)cc1` here?
The outcome was “inactive”.

`N=C(N)C(F)(F)C(F)(F)C(F)(F)C(F)(F)C(F)(F)C(F)(F)C(F)(F)F` was tested. Which outcome did it give?
Its outcome is “inactive”.

How did the outcome turn out when `CCO[Si](CCC(F)(F)C(F)(F)C(F)(F)C(F)(F)C(F)(F)C(F)(F)F)(OCC)OCC` was run?
Its outcome is “inactive”.

With `FC(F)(F)C(F)(F)CNCC(F)(F)C(F)(F)F` as the compound, how does the outcome read?
The outcome was “inactive”.

For `C=CC(=O)OCC(F)(F)C(F)(F)C(F)(F)C(F)(F)COC(=O)C=C`, which AC50 is on record?
Its AC50 is 14.1 µM (active) and 18.7 µM (active).

`FC(F)(F)C(F)(F)C(F)(F)C(F)(F)C(F)(F)C(F)(F)CC1CO1` (centres undefined) was tested. Which outcome did it give?
The outcome was “inactive”.

With `OCCCC(F)(F)C(F)(F)C(F)(F)F` as the compound, how does the outcome read?
Its outcome is “inactive”.

Which outcome does the source give for `O=C(Cl)C(F)(F)C(F)(F)C(F)(F)C(F)(F)C(F)(F)C(F)(F)C(F)(F)C(F)(F)F` here?
Its outcome is “inactive”.

How did the AC50 turn out when `O=C(O)C(F)(F)C(F)(F)C(F)(F)C(F)(F)C(F)(F)C(F)(F)C(F)(F)C(F)(F)Cl` was run?
The AC50 was 30 µM (active) and 47.9 µM (active).

How did the outcome turn out when `FC(F)(F)C(F)(F)C(F)(F)C(F)(F)C(F)(F)CCI` was run?
The outcome was “inactive”.

With `O=C(O)C(F)(F)C(F)(F)C(F)(F)C(F)(F)C(F)(F)C(F)(F)C(F)(F)C(F)(F)C(F)(F)C(F)F` as the compound, how does the AC50 read?
Its AC50 is 50.9 µM (active).

And the outcome?
Its outcome is “inactive”.

With `O=P(O)(O)OCCC(F)(F)C(F)(F)C(F)(F)C(F)(F)C(F)(F)C(F)(F)F` as the compound, how does the outcome read?
Its outcome is “inactive”.

`FC(F)(Br)C(F)(F)C(F)(F)C(F)(F)C(F)(F)C(F)(F)Br` was tested. Which outcome did it give?
The outcome was “inactive”.

How did the outcome turn out when `OCC(F)(F)C(F)(F)C(F)(F)F` was run?
Its outcome is “inactive”.

With `O=C(O)C(F)(F)C(F)(F)C(F)(F)C(F)(F)C(F)(F)C(F)(F)C(F)(F)C(F)(F)C(F)(F)C(F)(F)C(F)(F)C(F)(F)F` as the compound, how does the outcome read?
The outcome was “inactive”.

How did the outcome turn out when `O=S(=O)(OCC(F)F)C(F)(F)F` was run?
The outcome was “inactive”.

With `FC(F)(F)C(F)(F)C(F)(F)CI` as the compound, how does the outcome read?
The outcome was “inactive”.

`FC(F)(I)C(F)(F)C(F)(F)C(F)(F)I` was tested. Which AC50 did it give?
Its AC50 is 56 µM (active) and 47.7 µM (active) and 46.9 µM (active).

`FC(F)(F)C(F)(F)C(F)(F)C(F)(F)C(F)(F)C(F)(F)C(F)(F)I` was tested. Which outcome did it give?
The outcome was “inactive”.

How did the AC50 turn out when `OCCCC(F)(F)C(F)(F)C(F)(F)C(F)(F)C(F)(F)C(F)(F)C(F)(F)F` was run?
The AC50 was 54.9 µM (active) and 47.5 µM (active).

`COC(=O)CCC(F)(F)C(F)(F)C(F)(F)C(F)(F)F` was tested. Which outcome did it give?
Its outcome is “inactive”.

For `OCC(F)(F)C(F)(F)C(F)(F)C(F)F`, which outcome is on record?
Its outcome is “inactive”.

With `FC1CC(F)(F)C(F)(F)C1(F)F` (centres undefined) as the compound, how does the outcome read?
The outcome was “inactive”.

How did the outcome turn out when `O=C(O)C(F)(F)C(F)(F)C(F)(F)C(F)(F)F` was run?
Its outcome is “inactive”.

With `O=S(=O)(O)C(F)(F)C(F)(F)C(F)(F)C(F)(F)C(F)(F)C(F)(F)C(F)(F)F` as the compound, how does the outcome read?
Its outcome is “inactive”.

How did the outcome turn out when `O=C(CC(=O)C(F)(F)C(F)(F)F)C(F)(F)F` was run?
The outcome was “inactive”.
